In ChEMBL document CHEMBL1961873, “Compounds: GSK PKIS; Assays: Nanosyn kinase panel” (2012) one finds inhibition data, which are given here for six compounds.

Assay [1] addresses Serine/threonine-protein kinase pim-2 (Homo sapiens) (UniProt Q9P1W9). Conditions: at 1 µM.
Assay [2] deals with Serine/threonine-protein kinase pim-3 (Homo sapiens) (UniProt Q86V86). To be noted: at 0.1 µM.
The target is the same in assay [3]. To be noted: at 1 µM.
Assay [4] addresses T1, MAP kinase-activated protein kinase 5 (Homo sapiens) (UniProt Q8IW41).
T1 sequence (whole entry): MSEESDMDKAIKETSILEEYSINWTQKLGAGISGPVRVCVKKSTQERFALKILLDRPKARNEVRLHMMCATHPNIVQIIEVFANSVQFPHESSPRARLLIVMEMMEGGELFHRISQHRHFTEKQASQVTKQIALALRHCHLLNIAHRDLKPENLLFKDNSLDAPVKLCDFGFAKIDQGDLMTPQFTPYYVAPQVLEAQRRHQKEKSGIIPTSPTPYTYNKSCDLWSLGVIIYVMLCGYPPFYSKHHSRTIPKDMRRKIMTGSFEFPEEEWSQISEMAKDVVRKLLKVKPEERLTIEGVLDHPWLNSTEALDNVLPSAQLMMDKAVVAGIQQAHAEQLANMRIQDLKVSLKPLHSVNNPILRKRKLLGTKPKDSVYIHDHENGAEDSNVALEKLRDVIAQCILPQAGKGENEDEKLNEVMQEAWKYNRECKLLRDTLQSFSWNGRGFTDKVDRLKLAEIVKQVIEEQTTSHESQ
Conditions: at 0.1 µM.

The target of assay [5] is T1, MAP kinase-activated protein kinase 5 (Homo sapiens). Conditions: at 1 µM.
In assay [6] the target is Serine/threonine-protein kinase SIK1 (Homo sapiens) (UniProt P57059). To be noted: at 0.1 µM.
Serine/threonine-protein kinase SIK1 (Homo sapiens), sequence (P57059 whole entry): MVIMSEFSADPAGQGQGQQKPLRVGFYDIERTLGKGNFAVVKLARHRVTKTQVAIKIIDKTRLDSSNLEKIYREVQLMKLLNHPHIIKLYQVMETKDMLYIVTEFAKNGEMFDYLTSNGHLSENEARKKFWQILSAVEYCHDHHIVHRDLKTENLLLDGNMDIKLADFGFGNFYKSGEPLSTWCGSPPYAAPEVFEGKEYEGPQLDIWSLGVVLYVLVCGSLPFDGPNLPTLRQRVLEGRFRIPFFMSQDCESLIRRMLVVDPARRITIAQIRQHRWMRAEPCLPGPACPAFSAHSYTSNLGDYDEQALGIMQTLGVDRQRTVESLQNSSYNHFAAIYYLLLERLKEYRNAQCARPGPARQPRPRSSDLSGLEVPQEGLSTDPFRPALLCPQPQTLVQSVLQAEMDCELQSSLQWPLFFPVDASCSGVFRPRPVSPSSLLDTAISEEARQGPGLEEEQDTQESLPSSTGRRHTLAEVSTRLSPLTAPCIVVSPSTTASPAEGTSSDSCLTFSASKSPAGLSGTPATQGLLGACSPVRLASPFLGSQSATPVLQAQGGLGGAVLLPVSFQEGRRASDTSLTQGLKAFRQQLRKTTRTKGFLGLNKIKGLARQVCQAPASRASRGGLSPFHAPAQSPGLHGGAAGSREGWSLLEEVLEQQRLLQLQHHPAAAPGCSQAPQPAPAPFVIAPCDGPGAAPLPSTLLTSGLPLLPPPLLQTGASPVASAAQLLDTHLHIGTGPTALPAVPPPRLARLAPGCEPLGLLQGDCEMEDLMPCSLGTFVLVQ
For assay [7] the target is unchanged. Conditions: at 1 µM.
For assay [8], the target named is Serine/threonine-protein kinase SIK2 (Homo sapiens) (UniProt Q9H0K1). Conditions: at 0.1 µM.
Serine/threonine-protein kinase SIK2 (Homo sapiens), sequence (Q9H0K1 whole entry, looked up): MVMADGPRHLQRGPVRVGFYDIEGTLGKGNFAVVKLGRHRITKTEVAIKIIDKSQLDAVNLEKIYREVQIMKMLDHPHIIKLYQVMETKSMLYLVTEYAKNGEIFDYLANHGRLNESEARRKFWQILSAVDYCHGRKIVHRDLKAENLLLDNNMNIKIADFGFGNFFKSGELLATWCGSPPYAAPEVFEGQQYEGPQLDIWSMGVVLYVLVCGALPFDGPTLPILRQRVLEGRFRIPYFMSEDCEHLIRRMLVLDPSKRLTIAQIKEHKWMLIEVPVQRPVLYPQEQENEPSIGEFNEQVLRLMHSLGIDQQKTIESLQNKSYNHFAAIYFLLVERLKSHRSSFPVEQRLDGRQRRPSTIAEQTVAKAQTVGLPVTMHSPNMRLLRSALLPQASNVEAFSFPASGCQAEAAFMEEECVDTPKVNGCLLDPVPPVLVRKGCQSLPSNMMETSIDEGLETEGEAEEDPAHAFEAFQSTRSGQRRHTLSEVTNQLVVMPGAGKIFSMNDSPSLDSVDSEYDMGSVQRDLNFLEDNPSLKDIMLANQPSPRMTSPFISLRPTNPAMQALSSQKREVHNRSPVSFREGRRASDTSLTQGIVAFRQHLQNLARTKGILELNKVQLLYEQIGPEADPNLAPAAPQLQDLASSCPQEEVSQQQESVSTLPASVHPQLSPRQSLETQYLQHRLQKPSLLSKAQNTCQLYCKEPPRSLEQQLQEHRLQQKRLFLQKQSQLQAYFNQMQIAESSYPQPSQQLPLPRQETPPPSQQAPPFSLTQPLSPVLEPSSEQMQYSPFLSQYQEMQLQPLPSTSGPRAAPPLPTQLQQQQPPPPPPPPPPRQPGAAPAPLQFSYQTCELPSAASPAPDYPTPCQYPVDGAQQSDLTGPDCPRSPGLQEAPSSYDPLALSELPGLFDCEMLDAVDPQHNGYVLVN
The target is the same in assay [9]. To be noted: at 1 µM.
For assay [10], the target named is T2, Serine/threonine-protein kinase TBK1 (Homo sapiens) (UniProt Q9UHD2).
T2 sequence (whole entry): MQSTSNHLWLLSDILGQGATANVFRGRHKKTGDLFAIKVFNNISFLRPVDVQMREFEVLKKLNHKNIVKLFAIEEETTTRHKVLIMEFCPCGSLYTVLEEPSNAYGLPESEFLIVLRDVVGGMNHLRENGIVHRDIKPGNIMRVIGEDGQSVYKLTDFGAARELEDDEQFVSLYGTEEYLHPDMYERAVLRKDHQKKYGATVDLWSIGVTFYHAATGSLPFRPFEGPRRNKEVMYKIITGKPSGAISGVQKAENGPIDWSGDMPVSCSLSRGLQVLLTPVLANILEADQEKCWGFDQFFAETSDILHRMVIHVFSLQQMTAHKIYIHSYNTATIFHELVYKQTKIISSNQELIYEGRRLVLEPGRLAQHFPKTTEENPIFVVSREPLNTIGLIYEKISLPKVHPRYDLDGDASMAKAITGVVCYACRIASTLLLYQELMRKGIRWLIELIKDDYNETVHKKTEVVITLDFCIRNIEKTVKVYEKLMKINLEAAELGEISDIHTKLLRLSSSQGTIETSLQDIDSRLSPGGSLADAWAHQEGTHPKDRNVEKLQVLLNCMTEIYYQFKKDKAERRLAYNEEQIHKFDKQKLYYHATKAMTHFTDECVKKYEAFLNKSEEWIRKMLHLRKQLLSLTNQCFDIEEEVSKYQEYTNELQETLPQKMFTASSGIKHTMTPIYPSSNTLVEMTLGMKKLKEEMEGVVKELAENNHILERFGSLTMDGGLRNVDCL
To be noted: at 0.1 µM.

Assay [11] deals with T2, Serine/threonine-protein kinase TBK1 (Homo sapiens). Conditions: at 1 µM.
The target in assay [12] is T3, Testis-specific serine/threonine-protein kinase 1 (Homo sapiens) (UniProt Q9BXA7).
T3 sequence (whole entry): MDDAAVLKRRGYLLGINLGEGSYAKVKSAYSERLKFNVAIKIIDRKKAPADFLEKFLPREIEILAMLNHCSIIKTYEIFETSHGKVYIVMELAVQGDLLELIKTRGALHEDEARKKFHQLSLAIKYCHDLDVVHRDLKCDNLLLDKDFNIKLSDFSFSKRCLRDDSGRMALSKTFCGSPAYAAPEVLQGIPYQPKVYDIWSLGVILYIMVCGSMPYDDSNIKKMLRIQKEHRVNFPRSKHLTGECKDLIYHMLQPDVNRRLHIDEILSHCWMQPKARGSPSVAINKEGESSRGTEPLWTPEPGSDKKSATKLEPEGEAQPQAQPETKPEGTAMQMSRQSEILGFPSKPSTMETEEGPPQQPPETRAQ
To be noted: at 0.1 µM.

Assay [13] deals with T3, Testis-specific serine/threonine-protein kinase 1 (Homo sapiens). Conditions: at 1 µM.
The target in assay [14] is T4, Testis-specific serine/threonine-protein kinase 2 (Homo sapiens) (UniProt Q96PF2).
T4 sequence (whole entry): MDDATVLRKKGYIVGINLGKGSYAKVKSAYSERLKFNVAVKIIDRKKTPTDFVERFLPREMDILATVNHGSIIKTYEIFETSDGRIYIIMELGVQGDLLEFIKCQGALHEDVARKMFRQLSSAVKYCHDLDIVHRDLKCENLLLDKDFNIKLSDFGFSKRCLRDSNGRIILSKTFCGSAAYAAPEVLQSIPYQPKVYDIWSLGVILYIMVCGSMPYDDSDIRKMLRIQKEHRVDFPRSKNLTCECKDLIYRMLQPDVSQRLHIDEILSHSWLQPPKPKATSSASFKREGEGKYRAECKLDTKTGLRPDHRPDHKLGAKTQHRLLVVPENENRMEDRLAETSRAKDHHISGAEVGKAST
Conditions: at 0.1 µM.

The target of assay [15] is T4, Testis-specific serine/threonine-protein kinase 2 (Homo sapiens). Conditions: at 1 µM.
The target in assay [16] is Casein kinase I isoform alpha (Homo sapiens) (UniProt P48729). Conditions: at 0.1 µM.
Casein kinase I isoform alpha (Homo sapiens), sequence (P48729 2-337 limits assumed): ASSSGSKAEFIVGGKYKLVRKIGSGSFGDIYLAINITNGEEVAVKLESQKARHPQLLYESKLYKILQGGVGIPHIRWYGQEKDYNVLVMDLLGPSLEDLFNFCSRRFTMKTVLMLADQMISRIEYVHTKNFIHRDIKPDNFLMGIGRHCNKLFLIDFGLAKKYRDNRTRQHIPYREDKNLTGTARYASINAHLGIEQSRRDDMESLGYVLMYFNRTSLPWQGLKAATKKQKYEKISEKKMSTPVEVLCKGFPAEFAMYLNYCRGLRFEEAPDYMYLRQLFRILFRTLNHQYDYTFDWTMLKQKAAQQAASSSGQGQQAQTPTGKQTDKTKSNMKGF
The target is the same in assay [17]. To be noted: at 1 µM.
Assay [18] deals with Casein kinase I isoform gamma-1 (Homo sapiens) (UniProt Q9HCP0). Conditions: at 0.1 µM.
Casein kinase I isoform gamma-1 (Homo sapiens), sequence (Q9HCP0 whole entry, looked up, canonical isoform): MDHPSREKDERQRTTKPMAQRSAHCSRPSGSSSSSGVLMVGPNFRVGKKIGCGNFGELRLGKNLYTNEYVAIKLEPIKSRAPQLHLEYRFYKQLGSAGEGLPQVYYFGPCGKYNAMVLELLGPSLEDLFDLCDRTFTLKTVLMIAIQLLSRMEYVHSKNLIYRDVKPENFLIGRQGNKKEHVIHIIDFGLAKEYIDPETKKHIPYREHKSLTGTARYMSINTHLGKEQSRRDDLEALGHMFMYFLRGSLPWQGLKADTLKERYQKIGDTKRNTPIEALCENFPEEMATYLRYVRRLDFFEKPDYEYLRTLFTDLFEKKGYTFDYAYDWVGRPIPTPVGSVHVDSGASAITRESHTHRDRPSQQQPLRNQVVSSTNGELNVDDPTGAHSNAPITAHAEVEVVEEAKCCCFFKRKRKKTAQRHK
Assay [19] has the same target. To be noted: at 1 µM.
The target in assay [20] is Casein kinase I isoform gamma-2 (Homo sapiens) (UniProt P78368). To be noted: at 0.1 µM.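 Note: values are mean inhibition figures reported as part of the GSK PKIS dataset.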
Casein kinase I isoform gamma-2 (Homo sapiens), sequence (P78368 whole entry, looked up, canonical isoform): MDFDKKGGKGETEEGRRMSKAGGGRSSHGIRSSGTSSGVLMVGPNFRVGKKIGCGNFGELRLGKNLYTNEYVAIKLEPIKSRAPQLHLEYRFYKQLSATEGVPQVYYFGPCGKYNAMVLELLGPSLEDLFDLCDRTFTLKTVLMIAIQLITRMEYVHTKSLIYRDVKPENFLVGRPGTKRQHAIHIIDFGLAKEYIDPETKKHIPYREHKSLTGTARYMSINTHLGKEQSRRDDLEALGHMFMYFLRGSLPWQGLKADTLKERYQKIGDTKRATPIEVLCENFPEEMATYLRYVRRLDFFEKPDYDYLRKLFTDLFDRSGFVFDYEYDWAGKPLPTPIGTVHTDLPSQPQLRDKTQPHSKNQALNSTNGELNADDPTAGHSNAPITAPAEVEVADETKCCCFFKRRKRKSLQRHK

Serine/threonine-protein kinase pim-2 (Homo sapiens), sequence (Q9P1W9 whole entry, looked up): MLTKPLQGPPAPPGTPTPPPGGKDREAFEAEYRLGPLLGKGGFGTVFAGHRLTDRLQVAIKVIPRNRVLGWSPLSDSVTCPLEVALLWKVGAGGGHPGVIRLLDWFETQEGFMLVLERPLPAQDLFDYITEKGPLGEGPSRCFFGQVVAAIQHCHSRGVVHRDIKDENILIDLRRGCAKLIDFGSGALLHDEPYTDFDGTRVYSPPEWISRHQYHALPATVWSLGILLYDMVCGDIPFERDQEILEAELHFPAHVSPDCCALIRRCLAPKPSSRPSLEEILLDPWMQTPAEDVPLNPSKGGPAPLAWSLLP

Take `O=C1Nc2ccccc2/C1=C/Nc1ccc2[nH]c(=O)[nH]c2c1`: the inhibition – broadly, the change of the read-out against control, counted positive when it falls – in assay [1] is -0.46%; in [2], -0.36%; in assay [3], 5.21%; in assay [4] it was 1.86%; in [5], 5%; in assay [6], 3.92%. In addition, the inhibition was found to be 14.9% in [7]; 9.13% in assay [8]; 17.6% in assay [9]; 8.2% in assay [10]; 21.2% in [11]; 4.5% in assay [12]. Moreover, the inhibition in [13] turned out to be 8.92%; in [14], 3.14%; in assay [15] it was 4.56%; in assay [16] it was 8.75%; in assay [17] it was 21.8%; in assay [18], 4.87%. Moreover, the inhibition in assay [19] came to 7.45%; in assay [20], 3.6%.
Consider `NS(=O)(=O)c1cccc(-c2cc3ccncc3cc2OCc2ccccc2)c1`, for which the inhibition in assay [1] is 0.25%; in [2] it was -1.15%; in [3] it was -3.18%; in [4] it was 1.74%; in assay [5], 0.61%; in assay [6], 0.44%. In addition, the inhibition came out at 5.64% in assay [7]; 1.16% in assay [8]; 3.39% in assay [9]; 2.28% in [10]; 6.61% in assay [11]; 2.13% in assay [12]. In addition, the inhibition worked out at 0.96% in assay [13]; 2.68% in assay [14]; 0.84% in assay [15]; 0.06% in [16]; 3.92% in [17]; 4.57% in [18]. Further, the results for the inhibition in assay [19] and in assay [20] were 4.83% and 3.06%, respectively.
In the case of `[O-][S+]1CCN(Cc2ccc(-c3ccc4ncnc(Nc5ccc(OCc6ccccc6)c(Cl)c5)c4c3)o2)CC1`, the inhibition in assay [1] is 0.25%; in assay [2], 0.7%; in [3], 1.32%; in assay [4], 0.67%; in [5] it was 0.37%; in assay [6], 0.43%. Also, the inhibition turned out to be 7.59% in assay [7]; 1.44% in [8]; 5.75% in assay [9]; 0.91% in assay [10]; 2.35% in assay [11]; 2.58% in assay [12]. The inhibition in [13] is 2.95%; in assay [14] it was 1.24%; in assay [15], 1.08%; in [16], 1.88%; in assay [17] it was 2.94%; in [18], 1.25%. Also, the inhibition is 2.34% in assay [19] and 0.8% in [20].
Regarding `N#Cc1cccc(Nc2nccc(-c3cnn4ncccc34)n2)c1`, the inhibition is 7.85% in assay [1]; 4.41% in assay [2]; 34% in assay [3]; 1.48% in [4]; 4.15% in assay [5]; 8.01% in assay [6]. Further, the inhibition in assay [7] was determined as 15.1%; in assay [8], 4.44%; in [9] it was 11.9%; in assay [10], 1.58%; in assay [11] it was 22.1%; in assay [12], 6.69%. In addition, the inhibition in assay [13] stood at 10.6%; in assay [14], 2.43%; in [15], 2.95%; in assay [16], 28.9%; in assay [17], 69.8%; in assay [18] it was 5.75%. Besides, the inhibition came out at 28.2% in assay [19] and 6.38% in assay [20].
`NS(=O)(=O)c1ccc(N/N=C2\C(=O)Nc3ccc(Cl)cc32)cc1`: the inhibition came to 2.1% in assay [1]; 0.5% in assay [2]; 4.86% in [3]; 1.31% in assay [4]; 3.24% in assay [5]; 3.88% in assay [6]. Also, the inhibition in [7] came to 10.9%; in assay [8], 3.51%; in assay [9], 10.6%; in assay [10], 2.27%; in assay [11] it was 9.93%; in [12] it was 4.37%. The inhibition in [13] was determined as 6.32%; in [14] it was 3.29%; in [15] it was 2.98%; in [16], 3.27%; in assay [17] it was 4.21%; in assay [18], 2.59%. The inhibition was determined as 3.4% in assay [19] and 2.56% in assay [20].
For `COC(=O)c1cncc(/C=C/c2c(C)cc(O)cc2C)c1`, the inhibition came out at 0.09% in [1]; 0.93% in assay [2]; 3.35% in assay [3]; 1.73% in assay [4]; 2.57% in assay [5]; 19.2% in [6]. Also, the inhibition was determined as 84.3% in [7]; 5.81% in assay [8]; 20% in assay [9]; 1.26% in assay [10]; 3.98% in [11]; 2.95% in assay [12]. The inhibition in [13] amounted to 5.68%; in [14], 0.9%; in assay [15], 0.8%; in assay [16], 1.49%; in [17] it was 4.06%; in assay [18], 3.02%. In addition, the inhibition worked out at 4.65% in [19] and 2.68% in assay [20].
